Our source for the growth inhibition values is PubChem BioAssay (NCI).

Assay [1] in a line: NCI Yeast Anticancer Drug Screen. Data for the rad50 strain (AID 155).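 Further: 0% = growth of vehicle-only cultures of the same strain.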 The conditions noted are these: S. cerevisiae rad50 strain growth inhibition; at 50.0 µM; stronger effect = higher value. The essentials: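 Genetically altered yeast (DNA repair pathway); compound treatment; growth inhibition vs vehicle ctrl.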
The nature of assay [2]: NCI Yeast Anticancer Drug Screen. Data for the mec2-1 strain (AID 157). Particulars: S. cerevisiae mec2-1 strain, at 50.0 µM, stronger effect = higher value. A digest of the protocol:
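Compounds were applied to mec2-1 yeast cells. Their growth was then compared with that of vehicle-treated cultures to give growth inhibition.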

A short description of assay [3]: NCI Yeast Anticancer Drug Screen. Data for the sgs1 mgt1 strain (AID 161).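 Further: 0% = growth of cultures given vehicle only.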 Particulars: S. cerevisiae sgs1 mgt1 strain, at 50.0 µM, stronger effect = higher value. The essentials: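 Percent growth inhibition was derived by comparing compound-exposed mutant yeast with vehicle-exposed cultures. The strain carries alterations in DNA damage repair.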
A short description of assay [4]: NCI Yeast Anticancer Drug Screen. Data for the cln2 rad14 strain (AID 165).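 Further: 0% = growth equal to vehicle treated cultures.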 Particulars: S. cerevisiae cln2 rad14 strain, at 50.0 µM, stronger effect = higher value. A digest of the protocol:
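Strain: cln2 rad14 yeast, altered in cell cycle control and DNA damage repair. Read-out: growth inhibition vs vehicle.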

The nature of assay [5]: NCI Yeast Anticancer Drug Screen. Data for the bub3 strain (AID 167). The conditions noted are these: S. cerevisiae bub3 mutant strain, at 50.0 µM, stronger effect = higher value. A digest of the protocol: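 Yeast carrying a defined mutation is treated with each compound, and growth is compared with that of vehicle-exposed cells to give inhibition.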
A short description of assay [6]: NCI Yeast Anticancer Drug Screen. Data for the mlh1 rad18 strain (AID 175). Particulars: S. cerevisiae mlh1 rad18 strain growth inhibition; at 50.0 µM; stronger effect = higher value. A digest of the protocol:
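A repair-deficient yeast strain is exposed to test compound, and growth is scored relative to vehicle-treated controls.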

SMILES strings stand for the structures. About 79,000 compounds went through this panel and 15% of them were active in at least one assay; those are over-represented in the sample as a whole. Unmarked numbers belong to inactive results. The source made the active and inactive calls. No stated cut-off is given here; in the data, active means growth inhibition above about 70%; inactive means the rest.

For `COc1cc(C(C)S(=O)(=O)O)ccc1O` (stereo unspecified), the growth inhibition was -19.6% in assay [1]; 1.7% in assay [2]; 8.45% in assay [3]; -12.6% in assay [4]; 4.9% in assay [5]; -5.55% in assay [6].
In the case of `CCN(CC)C(=O)c1ccccc1`, the growth inhibition is 7.75% in assay [1]; 8.6% in assay [2]; -10.3% in assay [3]; -2.65% in assay [4]; -24.6% in assay [5]; 10.3% in assay [6].
As to `O=C(Nc1ccccc1)c1cccn1-c1ccccc1`, the growth inhibition in assay [1] was 2.7%; in assay [2] it was -13.1%; in assay [3], 12.1%; in assay [4] it was 13.5%; in assay [5], -19%; in assay [6], -2.95%.
With `Cc1cccc(-c2nnc3s/c(=C\c4ccc(N(C)C)cc4)c(=O)n23)c1`, the growth inhibition in assay [1] was -3.05%; in assay [2], 8.15%; in assay [3], 13.4%; in assay [4], 13.8%; in assay [5] it was 13.5%; in assay [6] it was 16.4%.
As for `Cc1cc(C)nc(NS(=O)(=O)c2ccc(NC(=O)C(Cl)(Cl)Cl)cc2)n1`, the growth inhibition is -34% in assay [1]; -24.6% in assay [2]; -35.4% in assay [3]; -13% in assay [4]; -42% in assay [5]; -39.8% in assay [6].
For `O=C(O)c1cc([N+](=O)[O-])cc(P(=O)(O)O)c1`, the growth inhibition in assay [1] was 2.55%; in assay [2] it was -6.45%; in assay [3] it was -2%; in assay [4], -20.2%; in assay [5], -3.55%; in assay [6], 12.9%.
On to `CC1(C)C2CC3OC3(C)C1C2` (stereo unspecified), for which the growth inhibition was 21.3% in assay [1]; -7% in assay [2]; 12.4% in assay [3]; -55.9% in assay [4]; -19.9% in assay [5]; -10.8% in assay [6].
Turning to `CCN(CC)CCSC(=O)C(O)(c1ccccc1)c1cccc(C)c1` (stereo unspecified), the growth inhibition in assay [1] was 9.1%; in assay [2], 10.1%; in assay [3] it was -2.2%; in assay [4] it was -11.9%; in assay [5], -1.4%; in assay [6], 10.6%.
In the case of `CC1=NN2C(c3ccc(Cl)cc3)=CSC2=NC(C)(C)C1`, the growth inhibition is 16.6% in assay [1]; -16.9% in assay [2]; -3.1% in assay [3]; 5.8% in assay [4]; -8.6% in assay [5]; -13.2% in assay [6].
For `CCOC(=O)c1nc2ccc(C(F)(F)F)cc2nc1Nc1ccc(Cl)c(Cl)c1`, the growth inhibition is -22.1% in assay [1]; 4.1% in assay [2]; -13.9% in assay [3]; -19% in assay [4]; -1.35% in assay [5]; 6.15% in assay [6].
For the compound `CCCOc1ncnc2nc[nH]c12`, the growth inhibition in assay [1] is 7.3%; in assay [2], -6.05%; in assay [3], 1.55%; in assay [4] it was -6.4%; in assay [5], 5.3%; in assay [6], 19.7%.
With `C/C(=C/C(C)O)c1ccccc1` (stereo unspecified), the growth inhibition was -13.6% in assay [1]; -3.85% in assay [2]; -15.2% in assay [3]; 4.9% in assay [4]; -6.1% in assay [5]; -6.9% in assay [6].
For the compound `CC(=O)CC(=O)C1CCC(C(=O)CC(C)=O)CC1` (stereo unspecified), the growth inhibition is -3.7% in assay [1]; 6.2% in assay [2]; 0.65% in assay [3]; -28.1% in assay [4]; -0.7% in assay [5]; -13.2% in assay [6].
For `Cn1c(=O)c(C(c2ccccc2)c2c(O)c3ccccc3n(C)c2=O)c(O)c2ccccc21`, the growth inhibition in assay [1] is 12.1%; in assay [2], 6.5%; in assay [3], -19.2%; in assay [4], -34%; in assay [5], 2.8%; in assay [6] it was 15.8%.
Regarding `Cc1ccc2c(c1)CCCN2`, the growth inhibition is 7.2% in assay [1]; 11.2% in assay [2]; 4.65% in assay [3]; 21.6% in assay [4]; 9.8% in assay [5]; 7.55% in assay [6].
Consider `COC(=O)C1=C(C)N(NC(N)=O)C2(N)N(NC(N)=O)C(C)=C(C(=O)OC)C12C(=O)OC` (stereo unspecified), for which the growth inhibition in assay [1] was -9.65%; in assay [2], -31.2%; in assay [3] it was -43.2%; in assay [4], -9.7%; in assay [5] it was -4%; in assay [6] it was -26.4%.
Turning to `CN(C)CC(C)(C)C(=O)c1ccc(F)cc1`, the growth inhibition in assay [1] was 5.35%; in assay [2], 5.8%; in assay [3], -0.1%; in assay [4] it was 3.55%; in assay [5], 1.7%; in assay [6], 12.3%.
`CSC(=S)c1ccc(NSc2ccccc2[N+](=O)[O-])cc1`: the growth inhibition in assay [1] was 7.6%; in assay [2], 23.6%; in assay [3] it was 46.8%; in assay [4], 14%; in assay [5] it was 20.4%; in assay [6], 33.8%.
In the case of `O=C1NC(N2CCOCC2)=N/C1=C\c1ccccc1O`, the growth inhibition in assay [1] is -1.3%; in assay [2], -26%; in assay [3] it was -7.8%; in assay [4], -8.65%; in assay [5], 16.1%; in assay [6], 81.2% (active).
For `O=[N+]([O-])c1cccc(/C=[N+](\[O-])c2ccccc2)c1`, the growth inhibition is -3.45% in assay [1]; 8.2% in assay [2]; 13% in assay [3]; -38.6% in assay [4]; -16.9% in assay [5]; 0.6% in assay [6].
With `CCCCCOc1ccc2ccccc2c1`, the growth inhibition was -23.5% in assay [1]; -27.8% in assay [2]; -18.6% in assay [3]; -20.9% in assay [4]; 10.2% in assay [5]; 7.15% in assay [6].
